In PubChem BioAssay (Tox21):
Results filed as inconclusive are left out. Activity calls are given as the source filed them. Unless noted, calls follow the shape of the dose curve; as a rule, active = well fitted curve in the direction sought with a large enough effect in the repeat runs; inconclusive = weak or mixed curves; inactive = no such curve, though single readings can be large; an effect the other way counts as inactive or inconclusive.

What was measured:
[1] = qHTS assay to identify small molecule agonists of the peroxisome proliferator-activated receptor delta (PPARd) signaling pathway - cell viability counter screen (AID 743211); also: % is scaled to controls: 0 for no effect and ±100 for the full control effect; nearly all actives have a fitted effect of over 55% in size
Outline: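 Multiplexed format: after the 2 h room-temperature LiveBLAzer B/G FRET step, CellTiter-Glo was added to the same wells. Luminescence after 30 min gave cell viability; compound exposure was 17 h at 37C.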

[2] = biological target: Peroxisome proliferator-activated receptor delta (Homo sapiens) (UniProt Q03181); experiment: qHTS assay to identify small molecule agonists of the peroxisome proliferator-activated receptor delta (PPARd) signaling pathway (AID 743212; calls by dose curve; also: % is scaled to controls: 0 for no effect and ±100 for the full control effect)
Chain of Peroxisome proliferator-activated receptor delta (Homo sapiens) (Q03181 whole entry, looked up): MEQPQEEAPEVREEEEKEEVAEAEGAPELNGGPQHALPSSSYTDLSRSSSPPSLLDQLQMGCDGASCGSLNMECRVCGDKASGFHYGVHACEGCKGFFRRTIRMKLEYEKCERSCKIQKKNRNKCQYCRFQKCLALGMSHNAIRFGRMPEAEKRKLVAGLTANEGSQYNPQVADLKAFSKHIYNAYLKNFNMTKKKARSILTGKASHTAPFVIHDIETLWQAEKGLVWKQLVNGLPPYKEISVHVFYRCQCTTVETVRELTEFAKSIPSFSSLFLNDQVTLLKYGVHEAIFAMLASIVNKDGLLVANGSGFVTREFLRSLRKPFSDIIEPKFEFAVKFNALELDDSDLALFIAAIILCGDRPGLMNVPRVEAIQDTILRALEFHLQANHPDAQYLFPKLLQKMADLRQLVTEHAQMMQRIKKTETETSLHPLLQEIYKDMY
Outline: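 GeneBLAzer PPARd UAS-bla HEK293H cells (beta-lactamase reporter under UAS control), plated and rested 5 h at 37 C, then exposed to compounds in DMSO at 37 C; LiveBLAzer B/G FRET substrate added, 2 h room temperature, fluorescence read.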

[3] = biological target: Peroxisome proliferator-activated receptor delta (Homo sapiens) (UniProt Q03181); experiment: qHTS assay to identify small molecule antagonists of the peroxisome proliferator-activated receptor delta (PPARd) signaling pathway (AID 743215; active = well fitted inhibition curve with a large enough effect in the signal ratio in the repeat runs, not every such curve was filed as active; the % refers to the signal ratio;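 also: cells stimulated with agonist L165041 at 300 nM final during compound exposure; series mostly up to about 62 µM; % is scaled to controls: 0 for no effect and ±100 for the full control effect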)
Outline: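 PPARd-bla HEK293H cells (UAS-bla reporter) preincubated 5 h, then given compound plus 300 nM final L165041 agonist for 17 h at 37 C. Beta-lactamase activity read by LiveBLAzer B/G FRET substrate fluorescence after 2 h at room temperature.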

[4] = biological target: Bile acid receptor (Homo sapiens) (UniProt Q96RI1); experiment: qHTS assay to identify small molecule antagonists of the farnesoid-X-receptor (FXR) signaling pathway (AID 743217; active = well fitted inhibition curve with a large enough effect in the signal ratio in the repeat runs, not every such curve was filed as active; the % refers to the signal ratio; also: % is scaled to controls: 0 for no effect and ±100 for the full control effect)
Chain of Bile acid receptor (Homo sapiens) (Q96RI1 whole entry, looked up): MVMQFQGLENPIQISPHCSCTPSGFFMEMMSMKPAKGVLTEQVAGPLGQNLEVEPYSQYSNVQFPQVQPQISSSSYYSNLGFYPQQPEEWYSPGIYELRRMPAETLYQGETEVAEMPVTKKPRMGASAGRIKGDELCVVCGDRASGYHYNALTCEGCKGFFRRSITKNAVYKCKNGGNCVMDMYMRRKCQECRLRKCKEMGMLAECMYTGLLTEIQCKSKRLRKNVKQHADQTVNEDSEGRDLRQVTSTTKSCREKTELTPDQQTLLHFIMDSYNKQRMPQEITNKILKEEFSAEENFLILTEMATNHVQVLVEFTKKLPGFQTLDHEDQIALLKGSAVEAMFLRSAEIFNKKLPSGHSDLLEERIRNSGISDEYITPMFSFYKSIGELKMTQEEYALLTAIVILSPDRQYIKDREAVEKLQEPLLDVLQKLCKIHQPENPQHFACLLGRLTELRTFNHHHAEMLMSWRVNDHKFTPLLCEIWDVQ
Outline: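 FXR-UAS-bla HEK 293T cells (beta-lactamase reporter) given compound plus chenodeoxycholic acid (50 uM final), 16 h at 37C. LiveBLAzer B/G FRET substrate added for 2 h at room temperature; fluorescence read.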

[5] = qHTS assay to identify small molecule agonists of the farnesoid-X-receptor (FXR) signaling pathway - cell viability counter screen (AID 743218); also: % is scaled to controls: 0 for no effect and ±100 for the full control effect; nearly all actives have a fitted effect of over 45% in size
Outline: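 FXR-UAS-bla HEK 293T cells exposed to compounds for 16 h at 37C. Cytotoxicity read in the same wells by CellTiter-Glo luminescence after 30 min at room temperature, following the beta-lactamase FRET read.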

[6] = biological target: Bile acid receptor (Homo sapiens) (UniProt Q96RI1); experiment: qHTS assay to identify small molecule agonists of the farnesoid-X-receptor (FXR) signaling pathway (AID 743220; active = well fitted activation curve with a large enough effect in the signal ratio in the repeat runs, not every such curve was filed as active; the % refers to the signal ratio; also: % is scaled to controls: 0 for no effect and ±100 for the full control effect)
Outline: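 Beta-lactamase reporter under UAS control in GeneBLAzer FXR HEK 293T cells (5000/well) measured with LiveBLAzer FRET substrate after 2 h at room temperature. Compound exposure lasted 16 h at 37C.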

[7] = qHTS assay to identify small molecule antagonists of the farnesoid-X-receptor (FXR) signaling pathway - cell viability counter screen (AID 743221; active = well fitted cell-killing curve with a large enough effect in the repeat runs, not every such curve was filed as active; also: % is scaled to controls: 0 for no effect and ±100 for the full control effect; nearly all actives have a fitted effect of over 50% in size)
Outline: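 CellTiter-Glo, 30 min RT, luminescence; same wells as the LiveBLAzer FRET read. Cells: FXR-UAS-bla HEK 293T. Treatment: compound with chenodeoxycholic acid 50 uM final, 16 h at 37 C.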

[8] = biological target: Vitamin D3 receptor (Homo sapiens) (UniProt P11473); experiment: qHTS assay to identify small molecule antagonists of the vitamin D receptor (VDR) signaling pathway (AID 743223; active = well fitted inhibition curve with a large enough effect in the signal ratio in the repeat runs, not every such curve was filed as active; the % refers to the signal ratio; also: % is scaled to controls: 0 for no effect and ±100 for the full control effect)
Chain of Vitamin D3 receptor (Homo sapiens) (P11473 whole entry, looked up): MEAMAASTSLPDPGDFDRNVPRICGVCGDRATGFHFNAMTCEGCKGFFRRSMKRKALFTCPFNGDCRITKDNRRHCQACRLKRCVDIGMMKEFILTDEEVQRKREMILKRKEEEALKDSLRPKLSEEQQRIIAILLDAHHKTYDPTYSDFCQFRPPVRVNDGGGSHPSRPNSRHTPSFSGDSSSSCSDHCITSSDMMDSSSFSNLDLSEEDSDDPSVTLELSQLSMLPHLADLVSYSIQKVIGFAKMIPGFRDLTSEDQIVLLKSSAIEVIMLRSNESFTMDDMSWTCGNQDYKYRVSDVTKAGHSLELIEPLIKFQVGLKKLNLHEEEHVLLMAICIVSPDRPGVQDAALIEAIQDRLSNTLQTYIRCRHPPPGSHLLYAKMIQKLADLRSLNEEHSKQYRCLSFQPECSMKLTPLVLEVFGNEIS
Outline: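 After VDR-bla cells are plated and left 4 h at 37C, DMSO-dissolved compounds and 3 nM (final) calcitriol agonist are added. Incubation continues 16 h at 37C; FRET beta-lactamase substrate then develops 2 h at room temperature.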

[9] = qHTS assay to identify small molecule antagonists of the vitamin D receptor (VDR) signaling pathway - cell viability counter screen (AID 743225); also: % is scaled to controls: 0 for no effect and ±100 for the full control effect; nearly all actives have a fitted effect of over 50% in size
Outline: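 Cytotoxicity toward the VDR-bla HEK 293T line was scored by ATP-based CellTiter-Glo luminescence, read in the wells already used for the beta-lactamase readout after 16 h compound treatment under 3 nM 1-alpha,25-dihydroxyvitamin D3 stimulation.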

[10] = qHTS assay to identify small molecule agonists of the NFkB signaling pathway (AID 1159509; active = well fitted curve in the direction sought with a large enough effect in the signal ratio in the repeat runs, not every such curve was filed as active; the % refers to the signal ratio)
Outline: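 NFkB-bla ME-180 cells with a beta-lactamase reporter under an NF-kB response element were plated overnight, treated with compounds in DMSO for 5 hr at 37 C, then loaded with FRET substrate for 1.5 hr at room temperature.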

[11] = qHTS assay to identify small molecule agonists of the NFkB signaling pathway - cell viability counter screen (AID 1159515; calls by dose curve; also: series mostly up to about 61 µM; % is scaled to controls: 0 for no effect and ±100 for the full control effect; nearly all actives have a fitted effect of over 55% in size)
Outline: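 NFkB-bla ME-180 cells, 2,000/well, plated overnight at 37 C; compound added for 5 hr at 37 C. Viability read in the same wells as the bla reporter, by CellTiter-Glo luminescence after 30 min at room temperature.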

[12] = qHTS assay to identify small molecule agonists of the endoplasmic reticulum stress response signaling pathway (AID 1159516; active = well fitted activation curve with a large enough effect in the signal ratio in the repeat runs, not every such curve was filed as active; the % refers to the signal ratio; also: % is scaled to controls: 0 for no effect and ±100 for the full control effect)
Outline: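 CellSensor ESRE-bla HeLa cells, 1,500 per well, plated overnight, then exposed to compounds for 5 hr at 37 C. Beta-lactamase reporter read with LiveBLAzer B/G FRET substrate after 2 hr at room temperature, 405 nm excitation, 460 and 530 nm emission.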

[13] = qHTS assay to identify small molecule agonists of the endoplasmic reticulum stress response signaling pathway - cell viability counter screen (AID 1159517; calls by dose curve;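 also: HeLa cells carrying an ER stress response element beta-lactamase reporter; series mostly up to about 61 µM; % is scaled to controls: 0 for no effect and ±100 for the full control effect; nearly all actives have a fitted effect of over 50% in size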)
Outline: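 Luminescence readout: CellTiter-Glo, 30 min RT, same wells as the ESRE-bla reporter read. HeLa ESRE-bla, 1,500 cells/well, o/n 37 C; cpd 5 hr 37 C/5% CO2.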

[14] = qHTS assay to identify small molecule antagonists of the retinoid-related orphan receptor gamma (ROR-gamma) signaling pathway - cell viability counter screen (AID 1159520); also: % is scaled to controls: 0 for no effect and ±100 for the full control effect; nearly all actives have a fitted effect of over 50% in size
Outline: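 Tet-on ROR gamma CHO cells (1,000/well) were plated 4 hr, given compounds in DMSO for 2 hr at 37 C, then induced with 1 uM final doxycycline for 16 hr. Viability was read as ATP by CellTiter-Glo luminescence after 30 min.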

[15] = biological target: Nuclear receptor ROR-gamma (Homo sapiens) (UniProt P51449); experiment: qHTS assay to identify small molecule antagonists of the retinoid-related orphan receptor gamma (ROR-gamma) signaling pathway (AID 1159521)
Outline: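 Readout: ONE-Glo luciferase luminescence, 30 min at room temperature. System: Tet-on RORγ CHO, RORE-LUC. Sequence: compound 2 h, doxycycline 1 uM final, 16 h at 37 C.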

[16] = qHTS assay to identify small molecule agonists of the AP-1 signaling pathway - cell viability counter screen (AID 1159525; calls by dose curve; also: nearly all actives have a fitted effect of over 55% in size)
Outline: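 ME-180 AP-1-bla, 2500 cells/well, Opti-MEM + 0.5% dialyzed FBS; overnight 37 °C; cpd 15-pt titration, 5 h 37 °C; CellTiter-Glo 30 min RT; luminescence read; normalised to TOAB and DMSO controls.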

[17] = qHTS assay to identify small molecule agonists of the AP-1 signaling pathway (AID 1159526; calls by dose curve; also: % is scaled to controls: 0 for no effect and ±100 for the full control effect)
[18] = qHTS assay to identify small molecule antagonists of the peroxisome proliferator-activated receptor delta (PPARd) signaling pathway - cell viability counter screen (AID 743213)
Outline: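 HEK293H cells with the PPARd UAS-bla reporter, co-treated 17 h at 37 C with compounds and L165041 (300 nM final), were lysed with CellTiter-Glo. Luminescence indicated viable cell content.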

[19] = qHTS assay to identify small molecule agonists of the vitamin D receptor (VDR) signaling pathway - cell viability counter screen (AID 743224)
Outline: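 VDR-bla cells, 4 h after plating, exposed to compounds for 16 h at 37C; viability then read in the same wells as CellTiter-Glo luminescence after 30 min at room temperature, following the bla FRET read.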

[20] = biological target: Vitamin D3 receptor (Homo sapiens) (UniProt P11473); experiment: qHTS assay to identify small molecule agonists of the vitamin D receptor (VDR) signaling pathway (AID 743222; calls by dose curve; also: % is scaled to controls: 0 for no effect and ±100 for the full control effect)
Outline: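 VDR-bla cells plated 4 h at 37 C, then exposed to compounds for 16 h at 37 C. Beta-lactamase reporter activity measured by fluorescence after 2 h room-temperature loading with LiveBLAzer B/G FRET substrate.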

O=S(=O)(O)c1ccc2c(N=Nc3ccc(S(=O)(=O)O)c4ccccc34)c(O)c(S(=O)(=O)O)cc2c1
inactive: activity change, negative = cytotoxicity [1] 3.44% [at 5.95 µM] | activation [2] 0.0676% [at 5.95 µM] | ratio activity, negative = inhibition [3] 7.03% [at 6.26 µM] | activity change, negative = inhibition [4] -1.36% [at 5.95 µM] | viability change, negative = cytotoxic [5] 1.45% [at 5.95 µM] | activation [6] -0.449% [at 5.95 µM] | activity change, negative = cytotoxicity [7] -3.15% [at 5.95 µM] | activity change, negative = inhibition [8] 8.98% [at 6.95 µM] | viability change, negative = cytotoxic [9] 6.08% [at 6.95 µM] | activation [10] 0.493% [at 6.95 µM] | activity, negative = cytotoxic [11] 6.88% [at 6.95 µM] | activation [12] -2.39% [at 6.95 µM] | activity change, negative = cytotoxicity [13] 0.511% [at 6.95 µM] | activity, negative = cytotoxicity [14] -3.34% [at 8.39 µM] | activity change, negative = inhibition [15] 0.236% [at 8.39 µM] | viability change, negative = cytotoxic [16] 6.35% [at 6.97 µM] | activation [17] -3.05% [at 6.97 µM]

CC1=C(C(=O)O)N2C(=O)[C@@H](NC(=O)[C@H](N)c3ccccc3)[C@H]2SC1
inactive: outcome [1] | outcome [2] | outcome [18] | outcome [7] | outcome [8] | outcome [19] | outcome [9] | outcome [10] | outcome [11] | outcome [12] | outcome [13] | outcome [14] | outcome [15] | outcome [16] | outcome [17]

C/C=C(\C)C(C)=O
inactive: outcome [1] | outcome [2] | outcome [18] | outcome [3] | outcome [5] | outcome [7] | outcome [19] | outcome [9] | outcome [10] | outcome [11] | outcome [12] | outcome [13] | outcome [14] | outcome [15] | outcome [16] | outcome [17]

COCCc1ccccn1
inactive: outcome [1] | outcome [2] | outcome [18] | outcome [3] | outcome [5] | outcome [7] | outcome [19] | outcome [9] | outcome [10] | outcome [11] | outcome [12] | outcome [13] | outcome [14] | outcome [15] | outcome [16] | outcome [17]

CC1c2ccccc2CN1NC(=O)c1ccc(Cl)c(S(N)(=O)=O)c1 (stereo not given)
inactive: outcome [1] | outcome [2] | outcome [18] | outcome [4] | outcome [6] | outcome [7] | outcome [20] | outcome [8] | outcome [19] | outcome [9] | outcome [10] | outcome [11] | outcome [12] | outcome [13] | outcome [14] | outcome [15] | outcome [16] | outcome [17]

CC(C)[C@H]1CC[C@H](C)C[C@@H]1O
inactive: outcome [1] | outcome [2] | outcome [18] | outcome [4] | outcome [6] | outcome [7] | outcome [20] | outcome [8] | outcome [9] | outcome [10] | outcome [11] | outcome [12] | outcome [13] | outcome [14] | outcome [15] | outcome [16] | outcome [17]

C#CCN[C@@H]1CCc2ccccc21
inactive: outcome [1] | outcome [2] | outcome [18] | outcome [3] | outcome [5] | outcome [19] | outcome [9] | outcome [10] | outcome [11] | outcome [12] | outcome [13] | outcome [14] | outcome [15] | outcome [16] | outcome [17]

COC(=O)/C=C\C(=O)O
inactive: outcome [1] | outcome [2] | outcome [18] | outcome [3] | outcome [5] | outcome [7] | outcome [19] | outcome [9] | outcome [10] | outcome [11] | outcome [12] | outcome [13] | outcome [14] | outcome [15] | outcome [16] | outcome [17]
